Compound activity from PubChem.
EPAC1 antag: antagonists of human EPAC1; O95398; EPAC1 GEF assay, Rap1b-BODIPY-GDP exchange fluorescence; Potency, µM (highest dose often 115 µM), for inactives: top-dose activity change, negative = inhibition, hits mostly inhibitors; 360,000 compounds, 0.14% hits; AID 720709;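 further: plate controls were vehicle for no effect and positive control for full effect; nearly all actives have a fitted effect of over 50% in size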
EPAC1 agonist: agonists of human EPAC1. EPAC1 agonist qHTS, biochemical assay; response scale: 100% = response to 6.5 mM cAMP. Potency, µM (doses to about 154 µM), for the others: at the highest dose activation, usual class: activators. AID 720707. 360,000 compounds, 0.073% hits; further: nearly all actives have a fitted effect of over 60% in size
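EPAC1 100 nM, Rap1B–BODIPY-GDP 250 nM, unlabeled GDP 50 uM; compound titration; 5 min RT; kinetic read ex480/em540 at 5-min intervals ×30 min; data normalized to 6.5 mM cAMP agonist control.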
EPAC2 ag: agonists of human EPAC2 (RAPGEF4); EPAC2 activation, biochemical qHTS; response scale: 100% = 6.5 mM cAMP response; Potency, µM (titrated, usually from 154 µM), for inactives: at the highest dose activation, most hits filed as activators; AID 720711; Q8WZA2; 360,000 compounds, 0.079% hits; further: nearly all actives have a fitted effect of over 50% in size
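Fluorescence exchange assay: 100 nM EPAC2 with 250 nM RAP1B-BODIPY-GDP and 50 uM GDP; compounds tested as a concentration-titration series (qHTS). Loss of Rap1-bound BODIPY-GDP fluorescence read at 480/540 nm; data normalized to 6.5 mM cAMP.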
EPAC2 antagonist: antagonists of human EPAC2; Q8WZA2; EPAC2 GEF exchange of Rap1B-BODIPY-GDP, fluorescence; Potency, µM (top dose mostly 114 µM), without a hit: top-dose activity, negative = inhibition, most hits filed as inhibitors; 360,000 compounds, 0.18% hits; further: on the % scale 0 is the no-effect control and ±100 the full control effect; nearly all actives have a fitted effect of over 45% in size
Numbers without * were called inactive; ? = inconclusive. Sampled rows, rich in hits. Any-hit rate of the full collection: about 0.39%. The call rests on the fitted dose curve; in most records, active means well fitted curve in the direction sought with a large enough effect; inconclusive means small, poorly fitted or top-dose-only effect, or another doubt; inactive means no such curve, though single readings can be large; an effect the other way counts as inactive or inconclusive. Potency means the concentration at half of the fitted maximal effect.

SMILES | EPAC1 antag | EPAC1 agonist | EPAC2 ag | EPAC2 antagonist
O=[N+]([O-])c1cc(Cl)ccc1NCCc1ccccn1 | -13.5% | -1.5% | -3.1% | 56.2µM*
COC(=O)C1=C(C)NC(C)=C([N+](=O)[O-])C1c1ccccc1C(F)(F)F (centres undefined) | -12.7% | -8.5% | 2.6% | 50.1µM*
Cn1c(SCC(=O)Nc2cccc(C(=O)O)c2)nnc1-c1cc2cc(Br)ccc2o1 | 35.5µM* | 63.1µM* | 3.4% | -8.2%
O/C(=C\c1nc2ccccc2[nH]1)c1cccs1 | -24.7% | -1.0% | 16.1% | -10.9%
O=C1C=C(c2c(O)ccc3ccccc23)c2ccccc2C1=O | 35.5µM* | 15.2% | 28.5% | ?
CC1(C(=O)NCc2cccs2)Cc2c(-c3cccc(C(F)(F)F)c3)ccnc2O1 (centres undefined) | -4.2% | -9.5% | 2.4% | -23.9%
Cc1cccc(N2CCN(S(=O)(=O)c3ccc4c(c3)CCN4C(=O)CCC(=O)O)CC2C)c1 (centres undefined) | 20µM* | 56.2µM* | 12.7% | 61.4%
CN(C)c1ccc(/C=C/C(=O)c2cccc(Br)c2)cc1 | 68.0% | 100µM* | 100µM* | 56.2%
COc1cc(/C=C2/SC(=S)N(CC(=O)O)C2=O)ccc1OC(=O)c1cccs1 | 79.4µM* | -8.3% | 12.2% | ?
NC(=O)c1cc2ccccc2oc1=NCc1ccccc1 | -11.2% | -1.9% | 9.4% | 2.4%
Oc1ccccc1-c1nc(NCc2ccccc2)c2ccccc2n1 | ? | -29.8% | 0.3% | 89.1µM*
CCN(CC)CCOc1ncnc2c1oc1ccccc12 | 0.0% | 6.4% | 0.8% | 7.7%
Cc1cccc(C)c1OC(=O)c1ccccc1 | -8.0% | -0.9% | 6.6% | 50.1µM*
CCCCOCCCNC(=O)C[C@@H]1C[C@@]2(C(=O)OCC)CCCC=C2N(Cc2ccc(Cl)cc2Cl)C1=O | -17.9% | -3.5% | 5.3% | -19.5%
O=C1c2cccc3c(N4CCCCC4)ccc(c23)C(=O)N1c1ccccc1O | 4.1% | ? | 100µM* | 1.2%
COc1cccc(C(O)c2nc(-c3cccc(C(F)(F)F)c3)cs2)c1 (centres undefined) | -29.7% | 5.5% | 6.3% | -17.5%
COCOCCn1cc(CN2CCS(=O)(=O)N(Cc3ccc(-c4ccc(F)cc4)cc3)C(CC(C)C)C2=O)nn1 (centres undefined) | -17.2% | -19.1% | 1.0% | 12.6µM*
COc1cccc(-c2cccc(-c3nc(C(=O)NCc4ccc(Oc5ccccc5)cc4)cc4c3[C@H](CCO)N(S(=O)C(C)(C)C)C4)c2)c1 (some centres undefined) | 1.2% | 15.7% | 6.3% | 7.8%
O=C1Nc2ccccc2/C1=N\N=C\c1ccc(O)c(O)c1 | 39.8µM* | 2.4% | -9.3% | -16.4%
COc1ccc(C2=CC(=O)C[C@H](CN3C(=O)c4ccccc4C3=O)N(C(=O)OC(C)(C)C)O2)cc1 | -9.1% | -1.7% | -5.9% | ?
Cc1ccc(NC(=O)C2(C)CCN2C(=O)C2CCCCC2)cc1C (centres undefined) | -8.2% | -19.6% | 2.4% | 17.3%
C#CCOCCOCCOCCNc1nc(N2CCN(C(=O)CCCCCCCCCCNC(=O)Cn3cc(CCCCCN)nn3)CC2)nc(N2CCN(C(=O)CCCCCCCCCCNC(=O)Cn3cc(C[C@@H](C)O)nn3)CC2)n1 | 35.5µM* | 22.8% | ? | ?
CCN(CC)c1nc(N)c2c(N)n(-c3ccccc3C)c(=S)c(C#N)c2c1C#N | 89.1µM* | -23.2% | -9.8% | -6.6%
CCCCNC(=O)C1(C)CCCCN1C(=O)c1oc2ccccc2c1C (centres undefined) | -6.5% | 1.2% | 2.8% | -10.6%
CCc1ccc(NC(=O)/C(C#N)=C/c2cc3ccc(C)cc3nc2N2CCOCC2)cc1 | 6.5% | -1.4% | 100µM* | 8.5%
SMILES | EPAC1 antag | EPAC1 agonist | EPAC2 ag | EPAC2 antagonist
O=c1[nH]c2ccccc2nc1/C=C(\O)c1cccs1 | 15.7% | 100µM* | ? | 26.3%
O=[N+]([O-])c1ccc(N2CCN(Cc3ccccc3)CC2)c2c1no[n+]2[O-] | -6.0% | -10.7% | -10.7% | -1.0%
O=C(O)CN1C(=O)/C(=C\c2cc(Br)ccc2OCc2ccccc2F)SC1=S | ? | 5.7% | 0.1% | 56.2µM*
Cc1ccc(-c2cn3nc(-c4ccccc4)c(-c4ccccc4)nc3n2)cc1 | 6.7% | 16.1% | 100µM* | 212.7%
O=c1oc2ccc(Cl)cc2nc1/C=C(\O)c1cccs1 | -11.6% | 12.4% | 100µM* | 100.3%
CCCCC[C@@H](C)N1C[C@@H](COCc2ccccc2)Oc2cc(N3CCC[C@@H]3COC)ccc2S1(=O)=O | -2.7% | 0.5% | 6.9% | 1.8%
